From PubChem BioAssay
Calls of active or inactive are those of the source.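 Rule for the calls, unless noted: active = visually confirmed hit in the image check and inhibition above 20%; inconclusive = visually confirmed hit but inhibition not above 20%; inactive = no visual hit in the image check.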

Legend:
[1] = inhibitors of TNFa-induced NFkB p65 translocation, primary screen, imaging, HUVEC, MLSMR starter and 10KST1 sets (AID 438;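 active = inhibition above 20% together with a positive visual image hit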;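 note: compound added about 3h40 before a 20 min TNFalpha stimulation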;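 for inhibition: signal is the nuclear over cytoplasmic p65 intensity ratio per well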); settings: HUVEC TNFa-induced p65 nuclear translocation; cell count: measured here: nuclei count (cytotoxicity indicator), at 2.08 µM; inhibition: at 2 µM, stronger effect = higher value, 0% TNFa-plus-vehicle, 100% no-TNFa wells
[2] = reduction of polyQ htt aggregates in cells – imaging, exon1htt(103Q)mCFP cells, high-content imaging, primary screen (AID 483;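 active = visual image review flags a hit and inhibition of aggregation exceeds 20%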;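 note: compound exposure lasted 3 days before fixation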;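 for nuclei count: percent of the per-plate median nuclei count of sample wells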); settings: exon1htt(103Q)mCFP cell line, aggregate imaging, at 2 µM; inhibition of aggregation: stronger effect = higher value; nuclei count: measured here: cell count, toxicity
[3] = endothelial E-selectin expression blockers – imaging, HUVEC, immunofluorescence, MLSMR starter and 10KST1 sets, primary screen (AID 487); settings: HUVEC TNFalpha-induced E-selectin immunofluorescence imaging, at 2 µM; inhibition: stronger effect = higher value; nuclei count: measured here: cell number, toxicity;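 for inhibition: signal is fraction of cell area covered by stained E-selectin grains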;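 for nuclei count: 100% = median nuclei count of all wells on the same plate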
[4] = Primary imaging screen for DUSP6 inhibitors that restore phospho-Erk in transfected HeLa cells, chemical complementation (AID 609;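 active = compounds giving at least 50% inhibition in the cell-based MKP-3 phosphatase rescue imaging test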;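 for inhibition: phospho-Erk level distribution per well compared with pooled transfected vehicle control wells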); settings: HeLa MKP-3 transfected, phospho-Erk imaging KS statistic, at 10 µM, cells stimulated with TPA for 15 min
[5] = biological target: Dual specificity protein phosphatase 6 (Homo sapiens) (UniProt Q16828); experiment: as above; settings: HeLa MKP-3 transfected, phospho-Erk imaging KS statistic; at 10 µM; stronger effect = higher value; cells stimulated with TPA for 15 min
[6] = biological target: Voltage-gated potassium channel subunit beta-2 (Rattus norvegicus) (UniProt P62483); experiment: inhibitors of rat Kvbeta2 reductase activity – biochemical, NADPH fluorescence, primary screen (AID 622;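 active = fluorescence slope higher than the sample average by over 3 SD, cut at about -0.22 in these data, passing the limit was not always enough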;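 note: slope of raw intensity against log time taken from 70 to 1610 s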); settings: recombinant KvBeta, 4-cyanobenzaldehyde reduction, at 10 µM, stronger effect = higher value
[7] = biological target: Voltage-gated potassium channel subunit beta-2 (Rattus norvegicus) (UniProt P62483); experiment: enhancers of rat Kvbeta2 NADPH turnover – biochemical, NADPH fluorescence, primary screen (AID 623;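 active = NADPH fluorescence slope more negative than the mean of all samples by about 3 SD, 99.7% confidence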;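 note: fluorescence intensity change per second fitted from 20 to 320 s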); settings: Recombinant KvBeta, NADPH fluorescence decrease slope, 10 min; at 10 µM; stronger effect = lower value
[8] = biological target: Alpha-2C adrenergic receptor (Homo sapiens) (UniProt P18825); experiment: compounds altering alpha2C-coupled GIRK flux – cell-based, HEK293 alpha2C/GIRK1/2, thallium flux, primary screen (AID 624;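 active = fluorescence slope after compound addition differing from the mean of all screened samples at 99.7% confidence, in either direction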;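 note: slope of fluorescence ratio to pre-addition baseline per second over 15 to 24 s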); settings: thallium flux BTC fluorescence, at 10 µM, actives lie on both sides
[9] = biological target: Muscarinic acetylcholine receptor M4 (Homo sapiens) (UniProt P08173); experiment: M4-linked GIRK flux change, two-sided – cell-based, HEK293 M4/GIRK, thallium flux, BTC-AM, M4 allosteric agonist project, primary screen (AID 625;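 active = fluorescence slope after compound addition differing from the mean of all tested samples at 99.7% confidence, mostly higher but some lower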;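 note: thallium influx through GIRK channels coupled to M4 in HEK293 cells with BTC-AM dye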); settings: at 10 µM, actives lie on both sides
[10] = inhibitors of larval lipid processing in zebrafish, primary screen, whole organism, PED6 fluorescence, gall bladder and intestine (AID 686;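 active = a full or partial loss of lipid-probe fluorescence in the fish gall bladder, intestine or both, judged by eye; inactive = no fluorescence loss, or compound toxic to the fish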;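 note: larvae 5 to 7 days old with five fish per well; signal comes from phospholipase A2 cleavage of quenched PED6 carried via bile; overnight exposure to compound and PED6 before scoring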); settings: Zebrafish larvae PED6 lipid processing, fluorescence scoring; screened at 20 µM (by protocol)
[11] = loss of swimming-algae plug formation – whole organism, Chlamydomonas reinhardtii, WT vs cilia-less mutant, absorbance, 96-well, primary screen (AID 463189;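 active = inhibition at or above 50% relative to wild type and mutant plate controls; inactive = inhibition below 50%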;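 note: 0% = wild type cc124 cells in DMSO and 100% = ciliumless bld1 mutant cells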); settings: Chlamydomonas reinhardtii gravitaxis, OD600 absorbance, 2 days; at 10 µM; stronger effect = higher value
[12] = blockers of RIG-like receptor reporter activation – cell-based, Sendai virus stimulus, luciferase, 10K MLSCN set, TLR/RLR signaling modifier project, primary screen (AID 602276;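 active = inhibition at or above 50% at 10 µM; inactive = inhibition below 50%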;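 note: firefly luciferase from ISG56 promoter only with Renilla not read in this screen; 0% = Sendai virus plus DMSO and 100% = medium plus DMSO without virus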); settings: HEK293 RL24 IRF3 luciferase reporter, at 10 µM, stronger effect = higher value
[13] = TLR3 IRF3 reporter activation blockers – cell-based, poly I:C stimulus, luciferase, 10K MLSCN set, primary screen (AID 602277;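 active = inhibition of the reporter signal at or above 50%; inactive = inhibition below 50%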); settings: HEK293-TLR3 RL24 IRF3 luciferase reporter, at 10 µM, stronger effect = higher value
[14] = measured here: cell density z-score
[15] = measured here: nuclear c-Myc green intensity z-score
[16] = measured here: nuclear pErk red intensity z-score, stronger effect = higher value

Chain of Muscarinic acetylcholine receptor M4 (Homo sapiens) (P08173 whole entry, looked up): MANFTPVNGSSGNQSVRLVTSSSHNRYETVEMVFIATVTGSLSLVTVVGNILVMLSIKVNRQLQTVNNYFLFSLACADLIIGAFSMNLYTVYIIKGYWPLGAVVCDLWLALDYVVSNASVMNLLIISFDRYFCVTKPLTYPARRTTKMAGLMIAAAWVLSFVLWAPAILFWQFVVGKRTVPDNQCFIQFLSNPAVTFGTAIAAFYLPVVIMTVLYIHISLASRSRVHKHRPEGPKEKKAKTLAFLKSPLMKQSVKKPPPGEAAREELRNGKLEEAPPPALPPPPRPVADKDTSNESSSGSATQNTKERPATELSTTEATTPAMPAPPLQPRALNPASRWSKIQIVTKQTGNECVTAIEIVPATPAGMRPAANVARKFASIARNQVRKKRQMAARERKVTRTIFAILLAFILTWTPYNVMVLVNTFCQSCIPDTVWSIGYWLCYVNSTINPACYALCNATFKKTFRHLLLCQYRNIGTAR
Chain of Alpha-2C adrenergic receptor (Homo sapiens) (P18825 whole entry, looked up): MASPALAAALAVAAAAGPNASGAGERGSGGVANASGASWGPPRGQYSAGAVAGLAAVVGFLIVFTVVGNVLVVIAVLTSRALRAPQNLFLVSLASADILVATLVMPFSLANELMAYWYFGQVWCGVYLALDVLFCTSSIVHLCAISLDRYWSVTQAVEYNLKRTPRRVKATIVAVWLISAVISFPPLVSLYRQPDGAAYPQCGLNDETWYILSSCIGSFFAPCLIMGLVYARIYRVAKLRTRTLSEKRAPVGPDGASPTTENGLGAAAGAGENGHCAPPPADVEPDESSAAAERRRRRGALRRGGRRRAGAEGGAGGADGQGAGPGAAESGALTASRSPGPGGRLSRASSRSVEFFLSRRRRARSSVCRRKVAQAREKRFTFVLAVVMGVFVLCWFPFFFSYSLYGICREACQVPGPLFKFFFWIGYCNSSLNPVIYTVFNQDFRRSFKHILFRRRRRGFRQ
Chain of Voltage-gated potassium channel subunit beta-2 (Rattus norvegicus) (P62483 whole entry, looked up): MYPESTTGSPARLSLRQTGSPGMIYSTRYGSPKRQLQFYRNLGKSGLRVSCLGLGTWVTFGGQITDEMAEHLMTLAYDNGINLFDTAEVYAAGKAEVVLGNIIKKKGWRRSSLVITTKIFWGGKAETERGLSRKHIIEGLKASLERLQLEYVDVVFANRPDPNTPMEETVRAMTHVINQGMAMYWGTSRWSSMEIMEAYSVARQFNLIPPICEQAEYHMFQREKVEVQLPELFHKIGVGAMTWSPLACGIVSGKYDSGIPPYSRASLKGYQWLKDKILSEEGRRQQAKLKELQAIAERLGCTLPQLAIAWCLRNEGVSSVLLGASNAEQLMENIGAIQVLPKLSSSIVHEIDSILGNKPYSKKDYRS
Chain of Dual specificity protein phosphatase 6 (Homo sapiens) (Q16828 whole entry, looked up): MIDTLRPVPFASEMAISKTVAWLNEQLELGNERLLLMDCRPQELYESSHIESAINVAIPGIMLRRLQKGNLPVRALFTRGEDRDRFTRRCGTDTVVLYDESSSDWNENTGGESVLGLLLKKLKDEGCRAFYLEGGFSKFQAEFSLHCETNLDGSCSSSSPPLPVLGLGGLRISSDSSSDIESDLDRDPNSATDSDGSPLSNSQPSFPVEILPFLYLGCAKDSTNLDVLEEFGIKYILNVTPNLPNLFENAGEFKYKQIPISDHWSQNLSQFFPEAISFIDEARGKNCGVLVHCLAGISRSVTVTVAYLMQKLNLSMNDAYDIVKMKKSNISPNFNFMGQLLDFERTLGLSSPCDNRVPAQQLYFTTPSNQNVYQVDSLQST

Structure (SMILES) | cell count [1] | inhibition [1] | inhibition of aggregation [2] | nuclei count [2] | inhibition [3] | nuclei count [3] | z-score [4, 14] | z-score [4, 15] | z-score [4, 16] | inhibition [5] | fluorescence slope [6] | NADPH fluorescence slope [7] | slope [8] | fluorescence slope [9] | outcome [10] | inhibition [11] | inhibition [12] | inhibition [13]
CC(CN1CCN(C)CC1)OC(=O)c1ccc(Cl)cc1Cl (stereo not given) | 495 | 2.7% (inactive) | -4.3% (inactive) | 89.3% | 5.7% (inactive) | 93.6% | 0.0987 | 0.463 | -0.406 | -0.624% (inactive) | -0.4 (inactive) | -7.7e-06 (inactive) | 0.00282 (inactive) | 0.00468 (inactive) | inactive | 136% (active) | 11.3% (inactive) | 23.1% (inactive)
CCOC(=O)C1/C(=N\O)CC(C)(O)C(C(=O)OCC)C1c1ccc(N(C)C)cc1 (stereo not given) | 497 | -1.5% (inactive) | -7.6% (inactive) | 106% | -131% (inactive) | 152% | -0.215 | 1.47 | 0.208 | 1.9e-07% (inactive) | -0.427 (inactive) | -4.6e-05 (inactive) | 0.00546 (inactive) | 0.00445 (inactive) | inactive | 0.652% (inactive) | 10.4% (inactive) | 16% (inactive)
C/C(=N\O)C(=O)NCCCNCCCN(C)C | 609 | -2.7% (inactive) | -14.3% (inactive) | 109% | -42% (inactive) | 115% | -1.26 | 0.664 | -0.264 | -3.95% (inactive) | -0.495 (inactive) | -5.8e-05 (inactive) | 0.0053 (inactive) | 0.00686 (inactive) | inactive | -5.12% (inactive) | 15.3% (inactive) | 20.9% (inactive)
CC(=O)Nc1ccc(Oc2ccc3nc(C)[nH]c3c2)cc1 | 566 | -6.8% (inactive) | 13% (inactive) | 95.6% | -129% (inactive) | 133% | -0.271 | -0.885 | -1.67 | 13.7% (inactive) | -0.504 (inactive) | -3.4e-05 (inactive) | 0.00532 (inactive) | 0.00521 (inactive) | inactive | 5.53% (inactive) | -8.22% (inactive) | -0.929% (inactive)
CCOC(=O)c1ccc(N2C(=O)CC(Sc3nnc(C)s3)C2=O)cc1 (stereo not given) | 627 | -1.6% (inactive) | -10.1% (inactive) | 98% | -62.1% (inactive) | 104% | 0.196 | -1.44 | -0.8 | -5.81% (inactive) | -0.471 (inactive) | -1.4e-05 (inactive) | 0.0059 (inactive) | 0.00572 (inactive) | inactive | 30.9% (inactive) | 1.68% (inactive) | 7% (inactive)
CCCCc1nc(NCCN2CCOCC2)c(C#N)c2c1COC(C)(C)C2 | 472 | -7.6% (inactive) | -37.3% (inactive) | 122% | -75.1% (inactive) | 116% | -1.08 | 2.36 | -1.06 | 3.42% (inactive) | -0.542 (inactive) | 8.4e-06 (inactive) | 0.00518 (inactive) | 0.00481 (inactive) | inactive | 98.1% (active) | 15.9% (inactive) | 10.1% (inactive)
N#CC1(c2ccccc2)CCC(=NO)CC1 (stereo not given) | 685 | -0.6% (inactive) | -8% (inactive) | 102% | 8.8% (inactive) | 86.8% | -0.0727 | 1.42 | -0.351 | -13.3% (inactive) | -0.461 (inactive) | -4.5e-05 (inactive) | 0.00512 (inactive) | 0.00503 (inactive) | inactive | -5.88% (inactive) | 10.2% (inactive) | 20.6% (inactive)
CCS(=O)(=O)CCn1c([N+](=O)[O-])cnc1C | 637 | 5.5% (inactive) | 9.6% (inactive) | 97.3% | -68.3% (inactive) | 110% | 0.704 | 2.39 | 0.14 | 27.9% (inactive) | -0.507 (inactive) | -8.1e-05 (inactive) | 0.00495 (inactive) | 0.00503 (inactive) | inactive | 19% (inactive) | -12.7% (inactive) | -11.5% (inactive)
CCN(CC)C(=O)c1sc2nc(-c3cccs3)cc(-c3cccs3)c2c1N | 443 | -1.7% (inactive) | 0.6% (inactive) | 90% | -166% (inactive) | 121% | 1.5 | -1.58 | -0.775 | 9.61% (inactive) | 1.5e-14 (active) | 0 (inactive) | 0.00378 (inactive) | -0.00241 (active) | active; no signal in gallbladder and intestine | 15.5% (inactive) | 20.8% (inactive) | 23.7% (inactive)
CCOc1ccc(S(=O)(=O)N(C)C)cc1-c1nc2c(C(C)(C)C)nn(C)c2c(=O)[nH]1 | 411 | 20.9% (active) | -22.3% (inactive) | 107% | 27.5% (inactive) | 115% | 1.1 | 0.134 | -1.43 | 17.3% (inactive) | -0.477 (inactive) | -0.000115 (inactive) | 0.00418 (inactive) | 0.00621 (inactive) | inactive | 19.7% (inactive) | -1.7% (inactive) | -7.19% (inactive)
